{
  "source": "PubChem BioAssay (NCI)",
  "note": "Compounds without any hit were thinned out: in the full panel of roughly 83,000, 20% have a hit.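 Method: cells in 96-well plates; compound added at one concentration; 48 h incubation; percent growth measured; values under 10 scored active.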 Unmarked numbers belong to inactive results. Active and inactive are the calls of the source.",
  "data": [
    {"test_system": "MDA-MB-468 breast", "assay": "NCI-60 one-dose screen, 48 h (100 = growth as untreated, 0 = no growth, -100 = all killed)", "conditions": "10 µM unless noted", "values": [
      {"smiles": "COc1cccc(C2C(C#N)=C(N)Oc3c2ccc2ccccc32)c1", "note": "(stereo not given)", "growth": "11.6%"},
      {"smiles": "Oc1ccc(CN2CCC(N3CCCCC3)CC2)c2cccnc12", "growth": "23.9%"},
      {"smiles": "Cc1ccc(NC(=O)c2cccc(CN3CCN(C)CC3)c2)cc1Oc1ccc(-c2[nH]nc3ncnc(N)c23)cc1", "growth": "51.3%"},
      {"smiles": "C=CCSSc1ncnc2c1ncn2C1OC(CO)C(O)C1O", "note": "(stereo not given)", "growth": "7.11% (active)"},
      {"smiles": "COc1cc(NCCCCN=C(N)N)c2ncccc2c1", "growth": "-29.6% (active)"}
    ]}
  ]
}
